KCNH2 3.1 inh = blocks the human KCNH2 3.1 channel isoform. U2OS KCNH2 3.1, thallium flux FluxOr; active compounds read low. activity change, % (tested at about 1.8 µM). actives 0.95% (n = 340,000). AID 720553;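 active = maximum activity change below -70%; inconclusive = maximum activity change from -70% to -50%; inactive = maximum activity change above -50%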;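 also: thallium influx rate constant from kinetic fluorescence after stimulation buffer; % is scaled to controls: 0 for no effect and ±100 for the full control effect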
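Normalized rate constant (relative to positive and negative DMSO controls) derived from a 2 min kinetic fluorescence read after stimulation; U2OS cells expressing the 3.1 isoform via virus at 1.77 x 10^8 /mL.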
MBNL1-CUG inh = blocks human MBNL1 binding to CUG repeat RNA; TR-FRET MBNL1-His/biotin-(CUG)12 binding, 665/545 ratio; Potency, µM (doses to about 57.5 µM), inactives show top-dose activity change, negative = inhibition, actives largely listed as inhibitors; actives 0.036% (n = 280,000); AID 2675; active = well fitted inhibition curve with a large enough effect in the signal ratio, with a control signal flat, not every such curve was filed as active; inconclusive = small, poorly fitted or top-dose-only effect, or effect the other way, or a change in a side signal; inactive = no such curve, though single readings can be large or run the other way; the % refers to the signal ratio; also: potency is read from the fitted curve at half-maximal effect; % is scaled to controls: 0 for no effect and ±100 for the full control effect
Target sequence (Q9NR56 whole entry, looked up): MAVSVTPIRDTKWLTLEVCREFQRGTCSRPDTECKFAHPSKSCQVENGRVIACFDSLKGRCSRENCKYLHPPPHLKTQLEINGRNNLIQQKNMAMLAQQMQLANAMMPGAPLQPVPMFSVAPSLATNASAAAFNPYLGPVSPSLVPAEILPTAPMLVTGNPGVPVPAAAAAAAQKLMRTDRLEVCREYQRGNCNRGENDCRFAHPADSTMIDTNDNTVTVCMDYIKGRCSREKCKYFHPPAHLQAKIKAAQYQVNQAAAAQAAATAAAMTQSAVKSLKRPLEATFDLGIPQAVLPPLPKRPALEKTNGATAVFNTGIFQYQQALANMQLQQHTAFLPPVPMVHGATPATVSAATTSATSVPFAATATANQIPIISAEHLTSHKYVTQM
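Compounds (final 92 nM to 58 uM) are added to His-tagged MBNL1 and biotin-(CUG)12, then terbium anti-His antibody and streptavidin-XL665 (5 nM final). After 60 min at room temperature, the 665/545 nm ratio is read.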
PLK1 PBD block = inhibitors of human PLK1 polo-box domain binding | P53350 | Plk1 PBD binding of FITC phosphopeptide, fluorescence polarization | Potency, µM, for the others: max response, negative = inhibition, most hits filed as inhibitors | actives 2.8% (n = 360,000) | AID 720504; also: potency is read from the fitted curve at half-maximal effect; series mostly up to about 57 µM; % is scaled to controls: 0 for no effect and ±100 for the full control effect; nearly all actives have a fitted effect of over 65% in size
CBFb-RUNX1 inh = blocks binding between human CBF-beta and RUNX1; Potency, µM (doses to about 59.8 µM), for inactives: at the highest dose activity, negative = inhibition, most hits filed as inhibitors; AlphaScreen CBFb-His/RUNX1-biotin binding, biochemical; 230,000 tested, under 10 active; Q01196+Q13951; AID 1477; also: % of control where 0% means no effect
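Interaction loss through any mechanism counts as activity. Pre-formed complex of His-CBF-beta and biotin-RUNX1 (30 nM apiece) is incubated with compound 15 min, then with 50 ng nickel and 50 ng streptavidin beads for 90 min before AlphaScreen detection.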
hERG WT inh = KCNH2 (human, wildtype) channel inhibition. actives 0.37% (n = 340,000). Q12809. U2OS, BacMam KCNH2, thallium flux FluxOr; active compounds read low. activity change, % at 1.84 µM;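 active = maximum activity change below -70%; inconclusive = maximum activity change between -70% and -50%; inactive = maximum activity change above -50%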; also: % is scaled to controls: 0 for no effect and ±100 for the full control effect
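U2OS cells were transduced with wild-type KCNH2 virus (2.03 x 10^8 / mL) for 4 h at room temperature, then cultured overnight at 37 C. Thallium flux was read with FluxOr dye. Rate constants were normalized to DMSO controls.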
VDR inhibitor = vitamin D3 receptor (human) inhibition | Potency, µM, inactives show max response, negative = inhibition, usual class: inhibitors | P11473 | AID 504847 | VDR-SRC2-3 peptide fluorescence polarization, 2 h | actives 0.93% (n = 400,000); also: potency is read from the fitted curve at half-maximal effect; % is scaled to controls: 0 for no effect and ±100 for the full control effect
Target sequence (P11473 whole entry, looked up): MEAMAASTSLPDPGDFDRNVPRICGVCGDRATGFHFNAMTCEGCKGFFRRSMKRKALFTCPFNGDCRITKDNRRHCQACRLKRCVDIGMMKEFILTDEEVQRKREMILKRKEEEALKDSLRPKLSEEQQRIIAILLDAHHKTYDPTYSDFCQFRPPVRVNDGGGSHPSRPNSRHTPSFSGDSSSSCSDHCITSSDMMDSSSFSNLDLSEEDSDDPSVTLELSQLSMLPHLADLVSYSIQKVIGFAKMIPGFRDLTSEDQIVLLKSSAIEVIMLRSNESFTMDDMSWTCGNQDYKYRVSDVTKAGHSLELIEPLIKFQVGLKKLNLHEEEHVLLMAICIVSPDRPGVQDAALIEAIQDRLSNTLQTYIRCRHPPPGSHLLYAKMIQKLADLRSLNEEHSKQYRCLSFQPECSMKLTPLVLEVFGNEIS
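Measured by FP: displacement of SRC2-3 coactivator peptide from VDR by library compounds, following a two-hour ambient incubation.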
* hit, by the source's call; ? = inconclusive; . = no result shown; [ ] = dose if it differs, or a comment. The list is not random: actives were taken first. Their share in the collection is about 3.8%. Unless noted, calls follow the shape of the dose curve; as a rule, active = well fitted curve in the direction sought with a large enough effect; inconclusive = small, poorly fitted or top-dose-only effect, or another doubt; inactive = no such curve, though single readings can be large; an effect the other way counts as inactive or inconclusive.

SMILES	KCNH2 3.1 inh	MBNL1-CUG inh	PLK1 PBD block	CBFb-RUNX1 inh	hERG WT inh	VDR inhibitor
CCc1ccc(N2CCN(CCNC(=O)Nc3ccc(OC)cc3)CC2)cc1	-94.3*	11.2%	0.7%	.	-25.9	-16.4%
Cc1cccc(N2CCN(C(=O)c3c4c(nc5ccccc35)C(=O)N(C3CCCCC3)C4)CC2)c1C	.	.	.	.	.	11.6%
CCc1ccc(-c2c(C)sc(NC(C)=O)c2C(N)=O)cc1	7.7	-2.0%	26.7µM*	-3.2%	-15.8	-12.9%
O=C(c1ccco1)N1CCN(C(c2ccccc2)c2nnnn2Cc2cccs2)CC1 (stereo unspecified)	-15.4	-8.3%	-6.9%	-1.2%	12.8	-10.4%
COC(=O)c1ccc(OCC2c3cc(OC)c(OC)cc3CCN2C(=O)c2cccc(C)c2)cc1 (stereo unspecified)	.	.	.	.	.	10.8%
COc1cc(C)ccc1OCCOc1c(Cl)cc(Cl)cc1Cl	6.2	-3.4%	-3.6%	5.3%	-0.7	-1.4%
COc1ccc(CNC(=O)CCC2N=C3c4ccccc4N=C(SCc4cccc(F)c4)N3C2=O)cc1 (stereo unspecified)	.	.	.	.	.	11.5%
O=C(c1ccc2c(c1)N(Cc1ccc(F)cc1)C(=O)c1ccccc1S2=O)N1CCC(Cc2ccccc2)CC1 (stereo unspecified)	.	.	.	.	.	-1.8%
CC(C)C[C@H]1CN=C(Nc2ccccc2)N1CC1CCC(C)CC1 (stereo partly specified)	-82.7*	-6.7%	-7.7%	.	11.7	-17.3%
CCOc1ccc(N(CC(=O)NCCSc2ccccn2)S(=O)(=O)c2ccc(Cl)cc2)cc1	-1.1	-0.9%	-17.4%	.	5.5	-8.3%
O=C(CCC1CCN(C(=O)c2cc(C(F)(F)F)ccc2Cl)CC1)NC1CC1	-115.5*	2.9%	0.3%	.	5.0	-3.5%
CC(C)[C@H](NC(=O)[C@@H]1CSSC[C@H](NC(=O)[C@H](CC(=O)O)NC(=O)[C@H](C)NC(=O)[C@@H](NC(=O)CNC(=O)[C@H](C)N)[C@@H](C)O)C(=O)N[C@@H](Cc2ccccc2)C(=O)N[C@@H](Cc2c[nH]c3ccccc23)C(=O)N[C@@H](CCCCN)C(=O)N[C@@H](Cc2ccc(O)cc2)C(=O)N1)C(=O)O	.	.	.	10.1%	.	-5.4%
Cc1nn(C(=O)N2CCOCC2)c(C)c1CN1C(=O)c2ccccc2C1=O	4.9	.	-3.9%	.	-0.5	6.0%
N#CC1=C2SCN(C3CCCCC3)CN2C(=O)CC1c1c(F)cccc1Cl (stereo unspecified)	.	.	.	.	.	20µM*
CCc1ccc2nc(N3C(=O)C(O)=C(C(=O)c4ccco4)C3c3cccs3)sc2c1 (stereo unspecified)	-1.4	42.3%	16.8µM*	-26.2%	5.8	?
COc1cc(C2C(=O)N(C3CCCCC3)CC(=O)N2C2CCCC2)ccc1OC(C)C (stereo unspecified)	.	.	.	.	.	6.1%
O=C(Nc1ncc2c(n1)-c1ccccc1CC2)C1CC1	19.8	2.2%	-26.9%	10.9%	1.1	-5.1%
COc1cccc(/C=C2/SC(=S)N(CCC(=O)N3CCOCC3)C2=O)c1	-23.1	22.0%	29.9µM*	.	0.2	-9.6%
CC(=O)NC(CCS(C)(=O)=O)C(=O)Nc1nccs1 (stereo unspecified)	-2.4	-6.0%	26.7µM*	-2.2%	0.4	-18.1%
O=C(OCCCN1C(=O)c2ccccc2C1=O)c1ccco1	3.0	12.8%	26.7µM*	3.6%	-2.5	1.5%
O=C(CCN1CCCCC1)N1CCc2c([nH]c3ccccc23)C1c1cccnc1 (stereo unspecified)	-72.5*	.	3.8%	.	?	-7.6%
Nc1ccccc1O	1.0	.	-7.5%	4.0%[21.7 µM]	8.6	9.9%
CC(OC(=O)C1CC1)C(=O)Nc1cccc(S(=O)(=O)N2CCOCC2)c1 (stereo unspecified)	-133.7*	.	-8.0%	.	12.3	-8.3%
Cc1cc(C(=O)OCC(=O)N2CCCC2)c2ccccc2n1	5.8	?	-4.7%	-0.8%	-13.7	-13.9%
COc1ccc(CCNC(=O)c2cc3sccc3n2Cc2ccc(Cl)cc2)cc1OC	.	.	.	.	.	-14.2%
SMILES	KCNH2 3.1 inh	MBNL1-CUG inh	PLK1 PBD block	CBFb-RUNX1 inh	hERG WT inh	VDR inhibitor
O=C1NN(c2cccc(Br)c2)C(=O)/C1=C/c1cccs1	-17.0	-2.7%	18.9µM*	10.8%	8.7	?
O=C(CN1CCN(Cc2ccccc2)CC1)N1CCN(c2ccccc2)CC1	4.0	10.6%	-14.5%	1.6%	3.5	6.0%
COCCNC(=O)C(c1ccco1)N(C(=O)Cn1nnc2ccccc21)c1ccccc1C (stereo unspecified)	11.7	-3.0%	-3.6%	2.8%	-6.0	0.0%
CC(C)Oc1ccc(S(=O)(=O)N2CCOCC2)cc1NC(=O)CCCSc1ccccc1	-72.2*	.	-6.5%	.	-0.6	-1.3%
O=C(c1ccc([N+](=O)[O-])o1)N1CCN(c2nc3c(Cl)cccc3s2)CC1	-20.2	.	-6.3%	.	3.6	-8.7%
CCCNC(=O)CN1C(=O)NC(Cc2c[nH]c3ccccc23)C1=O (stereo unspecified)	-8.0	-8.6%	26.7µM*	2.1%	-8.7	?
CCCN1C(=O)SC(CC(=O)Nc2ccccc2C)C1=O (stereo unspecified)	2.9	-2.9%	-21.7%	-3.9%	1.9	29.7%
Cc1ccc(C(NC(=O)N2CCN(C)CC2)C(Cl)Cl)cc1F (stereo unspecified)	0.4	4.3%	-14.5%	5.6%	10.0	?
c1ccc(C[C@H]2CN=C(Nc3ccccc3)N2CC2CCC2)cc1	-13.8	.	-11.5%	.	-6.8	-10.5%
CCN(CC)c1ccc(S(=O)(=O)Nc2cc(Cl)ccc2Cl)cc1NC(=S)NC(=O)C1CCCC1	-3.5	-3.5%	9.47µM*	-1.1%	-29.4	-24.2%
COc1ccc(CNC(=O)c2ccc(CSc3nc4ccncc4n3Cc3ccccc3F)cc2)cc1	.	.	.	.	.	-8.6%
Cc1ccccc1C(=O)c1cccn1CC(=O)N1CCCCCC1	-99.8*	-8.7%	-1.8%	2.6%	4.9	9.6%
O=C(O)c1ccccc1CSC1=NCCS1	11.2	0.6%	16.8µM*	15.1%	.	-23.1%
O=C(NC1CCCCC1)Sc1ccc(Cl)cc1	11.6	-7.1%	2.67µM*	3.5%	-4.1	22.4µM*
CC(C)(C)OC(=O)N[C@@H](Cc1ccccc1)c1nnc(S(=O)(=O)Cc2cccc(F)c2)o1	-13.3	2.3%	5.97µM*	4.7%	2.3	11.2µM*
CN(C)c1ccc(C2/C(=C(/O)c3ccc(Br)cc3)C(=O)C(=O)N2C)cc1 (stereo unspecified)	-175.8*	-15.9%	-8.3%	.	-1.5	-14.6%
C=CCn1cccc(C(=O)Nc2ccc(OCC)cc2)c1=O	-3.2	0.9%	23.8µM*	6.9%	3.4	-12.4%
O=C(C(=O)c1ccc(O)c(O)c1)c1ccc(O)c(O)c1	-6.4	.	2.1%	.	5.9	4.2%
CC(C)[C@H](NC(=O)c1ccccc1Cl)C(=O)Nc1nc(-c2ccccn2)cs1	-9.9	-1.4%	-3.6%	?	13.3	-17.5%
O=C1COc2ccc(C(=O)CCl)cc2N1	-8.6	.	1.89µM*	-0.6%	-2.1	-14.9%
C[C@H]1CN([C@@H](C)CO)C(=O)CCCn2nncc2CO[C@@H]1CN(C)C(=O)Nc1ccc2c(c1)OCO2	7.1	.	5.32µM*	.	-6.7	.
Cn1c(=O)c2c(nc(Br)n2Cc2ccccc2Cl)n(C)c1=O	-88.3*	-8.6%	1.5%	-2.8%	1.3	13.3%
CCOc1ccc(Nc2oc(-c3ccc(COc4ccc(C)cc4)o3)nc2C#N)cc1	.	.	.	.	.	1.8%
COc1ccc(CNc2nc(-c3ccc(N(C)C)cc3)nc3ccccc23)c(OC)c1	.	.	.	.	.	35.5µM*
O=C(c1cccc(Cl)c1Cl)N(Cc1ccco1)Cc1cccs1	.	.	.	.	.	79.4µM*

High-throughput results: PubChem, National Center for Advancing Translational Sciences (NCATS)
